Data as given in PubChem BioAssay (Tox21).
Where “and” joins values, the source holds several entries; their conditions need not be identical. Equal values may be shown once. Inconclusive results are not listed. More than one record can exist for a structure, and the calls need not agree. Calls of active or inactive are those of the source. Unless noted, calls come from the whole dose curve; as a rule, active = well fitted curve in the direction sought with a large enough effect in the repeat runs; inconclusive = weak or mixed curves; inactive = no such curve, though single readings can be large; an effect the other way counts as inactive or inconclusive.

Experiments:
[1] = qHTS assay to identify small molecule antagonists of the glucocorticoid receptor (GR) signaling pathway - cell viability counter screen (AID 720693); note: nearly all actives have a fitted effect of over 55% in size
[2] = qHTS assay to identify small molecule antagonists of the androgen receptor (AR) signaling pathway - cell viability counter screen (AID 743033; note: nearly all actives have a fitted effect of over 45% in size; note: potency is the fitted concentration of half-maximal effect)
[3] = qHTS assay for identifying genotoxic compounds that show differential cytotoxicity against isogenic chicken DT40 cell lines with known DNA damage response pathways - Rad54/Ku70 mutant cell line (AID 743015); note: nearly all actives have a fitted effect of over 60% in size; note: potency is the fitted concentration of half-maximal effect
[4] = qHTS assay to identify small molecule antagonists of the androgen receptor (AR) signaling pathway using the MDA cell line - cell viability counter screen (AID 743041; note: nearly all actives have a fitted effect of over 45% in size)
In short: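 Using the breast carcinoma line MDA-kb2 AR-luc, test chemicals were co-incubated with R1881 for 16 h; CellTiter-Fluor reagent, added at 15.5 h, provided a fluorescence measure of live cells.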

[5] = qHTS assay for identifying genotoxic compounds that show differential cytotoxicity against isogenic chicken DT40 cell lines with known DNA damage response pathways - wild type cell line (AID 743012); note: nearly all actives have a fitted effect of over 60% in size; note: potency is the fitted concentration of half-maximal effect
In short: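 300 wt DT40 cells/well; cpd (DMSO) pintool-transferred after ~0.5 h at 37 C/5% CO2; 40 h incubation; CellTiter-Glo added, 30 min RT; luminescence read.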

[6] = qHTS assay for identifying genotoxic compounds that show differential cytotoxicity against isogenic chicken DT40 cell lines with known DNA damage response pathways - Rev3 mutant cell line (AID 743014); note: nearly all actives have a fitted effect of over 55% in size; note: potency is the fitted concentration of half-maximal effect
[7] = molecular target: Androgen receptor (Homo sapiens) (UniProt P10275); assay: qHTS assay to identify small molecule agonists of the androgen receptor (AR) signaling pathway (AID 743036; active = well fitted activation curve with a large enough effect in the signal ratio in the repeat runs, with a control signal flat, not every such curve was filed as active; the % refers to the signal ratio)
In short: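 Activation was read as beta-lactamase FRET signal from LiveBLAzer B/G substrate, added for 2 h at room temperature. Before that, GeneBLAzer AR-UAS-bla GripTite (HEK293) cells had 16 h compound exposure at 37C.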

[8] = molecular target: Androgen receptor (Homo sapiens) (UniProt P10275); assay: qHTS assay to identify small molecule agonists of the androgen receptor (AR) signaling pathway using the MDA cell line (AID 743040; note: nearly all actives have a fitted effect of over 20% in size)
In short: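 Stable MMTV-luciferase reporter in MDA-kb2 cells; note the promoter carries GR as well as AR response elements. 16 h compound treatment, 37C, 0% CO2; ONE-Glo luminescence endpoint.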

[9] = molecular target: Androgen receptor (Homo sapiens) (UniProt P10275); assay: qHTS assay to identify small molecule antagonists of the androgen receptor (AR) signaling pathway using the MDA cell line (AID 743042; note: nearly all actives have a fitted effect of over 55% in size)
In short: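 Antagonist mode: compounds plus R1881 agonist added to MDA-kb2 AR-luc cells, incubated 16 h at 37C. Luciferase reporter luminescence quantified, with multiplexed CellTiter-Fluor readout for cell viability.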

[10] = molecular target: Androgen receptor (Homo sapiens) (UniProt P10275); assay: qHTS assay to identify small molecule antagonists of the androgen receptor (AR) signaling pathway (AID 743035; active = well fitted inhibition curve with a large enough effect in the signal ratio in the repeat runs, not every such curve was filed as active; the % refers to the signal ratio)
In short: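 In this cell-based reporter screen, compounds were tested in concentration series against R1881-activated HEK293 cells expressing beta-lactamase under UAS control; after 16 h at 37C, FRET substrate was added and fluorescence read 2 h later.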

Measured: Potency

Chain of Androgen receptor (Homo sapiens) (P10275 whole entry, looked up): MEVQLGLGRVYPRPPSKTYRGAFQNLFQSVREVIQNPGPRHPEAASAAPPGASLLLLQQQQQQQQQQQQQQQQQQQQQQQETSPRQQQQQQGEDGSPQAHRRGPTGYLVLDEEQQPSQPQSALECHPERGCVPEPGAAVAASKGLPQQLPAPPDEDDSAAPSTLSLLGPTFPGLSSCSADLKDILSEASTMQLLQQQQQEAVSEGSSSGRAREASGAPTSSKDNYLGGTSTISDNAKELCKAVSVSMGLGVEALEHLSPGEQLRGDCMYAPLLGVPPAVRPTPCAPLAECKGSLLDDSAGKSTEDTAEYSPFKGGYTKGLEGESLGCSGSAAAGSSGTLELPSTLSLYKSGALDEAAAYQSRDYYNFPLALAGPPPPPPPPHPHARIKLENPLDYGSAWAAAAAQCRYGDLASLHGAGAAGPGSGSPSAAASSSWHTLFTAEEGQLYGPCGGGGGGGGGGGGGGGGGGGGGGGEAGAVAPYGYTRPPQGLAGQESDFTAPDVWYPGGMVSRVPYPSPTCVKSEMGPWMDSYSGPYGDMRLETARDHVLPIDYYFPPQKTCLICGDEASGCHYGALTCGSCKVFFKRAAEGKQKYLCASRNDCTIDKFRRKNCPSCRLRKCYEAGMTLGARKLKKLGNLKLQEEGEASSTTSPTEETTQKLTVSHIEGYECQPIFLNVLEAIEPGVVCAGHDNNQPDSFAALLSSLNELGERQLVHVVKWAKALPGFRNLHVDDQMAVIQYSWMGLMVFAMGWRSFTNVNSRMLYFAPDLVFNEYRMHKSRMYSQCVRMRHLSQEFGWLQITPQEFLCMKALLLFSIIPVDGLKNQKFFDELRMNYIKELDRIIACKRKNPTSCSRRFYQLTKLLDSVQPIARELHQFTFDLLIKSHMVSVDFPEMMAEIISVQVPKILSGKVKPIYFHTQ

Clc1cccc(N2CCNCC2)c1
inactive: [1] | [2]

CC1CCCCC1NC(=O)Nc1ccccc1 (configuration not stated)
inactive: [1] | [2]

OC(c1ccc(F)cc1)(c1cncnc1)c1ccccc1Cl (configuration not stated)
active: [3] 61.1 µM
inactive: [1] | [2]

C[C@]1(O)CC[C@H]2[C@@H]3CCC4=CC(=O)CC[C@]4(C)[C@@]3(F)[C@@H](O)C[C@@]21C
inactive: [1] | [3] | [2] | [4]

Nc1cc(Cl)ccc1O
inactive: [2] | [4]
active: [5] 14.9 µM | [6] 14.9 µM | [3] 9.37 µM

CCOC(=O)/C=C(C)/C=C/C[C@@H](C)CCCC(C)C
inactive: [2] | [4]
inactive and 43.3 µM (active): [3]
active: [5] 30.6 µM | [6] 54.5 µM

CC(COc1ccc(Oc2ccccc2)cc1)Oc1ccccn1 (configuration not stated)
active: [3] 61.1 µM
inactive: [1] | [7] | [8] | [4] | [9]

OC(Cn1cncn1)(c1ccc(F)cc1)c1ccccc1F (configuration not stated)
inactive: [1] | [2] | [4]

CC(=O)[C@H]1CC[C@H]2[C@@H]3CC[C@H]4C[C@H](O)CC[C@]4(C)[C@H]3C(=O)C[C@]12C
inactive: [1] | [4]

O=C(O)C(Br)CBr (configuration not stated)
inactive: [1] | [3] | [4]

COC(=O)c1ccccc1S(=O)(=O)NC(=O)N(C)c1nc(C)nc(OC)n1
inactive: [1] | [3] | [2] | [4]

O=[N+]([O-])c1cccc2c([N+](=O)[O-])cccc12
not listed: [1] | [4]
inactive: all other assays above

CC(C)NCC(O)c1ccc(N)c(C#N)c1 (configuration not stated)
inactive: [5] | [6] | [3] | [2] | [4]

CC(CCc1ccccc1)NC(C)C(O)c1ccc(O)cc1 (configuration not stated)
inactive: [1] | [4]

CCCSP(=S)(OCC)Oc1ccc(Cl)cc1Cl (configuration not stated)
active: [3] 61.1 µM
inactive: [1] | [2] | [4]

N#CC(Cl)(Cl)Cl
not listed: [1]
inactive: all other assays above

[As]#[In]
inactive: [5] | [2]

CC(C1CC1)C(O)(Cn1cncn1)c1ccc(Cl)cc1 (configuration not stated)
active: [5] 48.3 µM
inactive: [2]

CN(N=O)C(N)=O
inactive: [5] | [6] | [2] | [4]

O=C(NCO)NCO
inactive: [5] | [2] | [4]

[Cl][Sn]([Cl])([Cl])[Cl]
inactive: [5] | [6] | [3] | [4]

CC1CCC(=O)O1 (configuration not stated)
inactive: [5] | [6] | [2] | [4]

Cc1ncc(CNC(=O)N(CCCl)N=O)c(N)n1
inactive: [5] | [4]

CCS(=O)(=O)C(C)(C)S(=O)(=O)CC
inactive: [5] | [6] | [3] | [4]

NC(=O)c1cc([N+](=O)[O-])cc([N+](=O)[O-])c1
inactive: [5] | [6] | [3] | [4]

CCCCOC(=O)c1ccccc1C(=O)O
not listed: [1] | [2] | [7]
inactive: all other assays above

COC(=O)C1=CCCN(C)C1
inactive: [5] | [3] | [4]

CC(Oc1ccc(Oc2ncc(C(F)(F)F)cc2Cl)cc1)C(=O)O (configuration not stated)
inactive: [8]
active: [3] 61.1 µM

CN1C[C@@H](NS(=O)(=O)N(C)C)C[C@@H]2c3cccc4c3c(cn4C)C[C@H]21
active: [5] 21.1 µM
inactive: [2] | [4]

CCCCCCBr
inactive: [5] | [2]

COc1ccc(C(=O)N2CCCC2=O)cc1
active: [2] 0.0085 µM
inactive: [5] | [3] | [4]

CCOP(=O)(N=C1SCCS1)OCC
inactive: [5] | [6] | [2] | [4]

CCC(=O)c1ccccc1
not listed: [1] | [3] | [7]
inactive: all other assays above

CC(C)[N+](=O)[O-]
inactive: [5] | [6] | [2] | [4]

O=NN1CCCCC1
not listed: [1] | [6]
inactive: all other assays above

O=[N+]([O-])c1cccc(O)c1
inactive: [5] | [3] | [2] | [4]

C[C@]12CC[C@H]3[C@@H](CC=C4C[C@@H](O)CC[C@@]43C)[C@@H]1CC[C@@H]2O
active: [3] 29.8 µM
inactive: [5] | [6] | [2] | [4]

CC(C=O)Cc1ccc2c(c1)OCO2 (configuration not stated)
inactive: [5] | [3] | [2] | [4]

ClCC(Cl)(Cl)Cl
inactive: [5] | [3] | [2] | [4]

Cc1ncc2n1-c1ccc(Cl)cc1C(c1ccccc1F)=NC2
inactive: [6] | [4]

Cc1ncsc1CCCl
inactive: [5] | [6] | [3] | [4]

c1coc(-c2nc3ccccc3[nH]2)c1
inactive: [4]
active: [5] 54.5 µM | [6] 24.3 µM | [3] 54.5 µM

N#CCCC#N
inactive: [5] | [6] | [3] | [4]

COc1cc(OC)nc(NC(=O)NS(=O)(=O)c2ncccc2C(=O)N(C)C)n1
inactive: [5] | [6] | [3] | [2] | [4]

ClC(Cl)Br
inactive: [5] | [4]

CCN(CC)c1nc(C)cc(OP(=S)(OC)OC)n1
inactive: [2] | [4]
active: [5] 48.6 µM | [6] 48.6 µM

CCCCN(CCCCO)N=O
inactive: [5] | [6] | [3] | [4]

CC(C)CC(N(C)C)C1(c2ccc(Cl)cc2)CCC1 (configuration not stated)
inactive: [2] | [4]

CC1(C)C(=O)NC(=O)NC1=O
inactive: [5] | [3] | [2] | [4]

C#CCN1C(=O)COc2cc(F)c(N3C(=O)C4=C(CCCC4)C3=O)cc21
active: [5] 61.1 µM
inactive: [7] | [8] | [4]

O=[N+]([O-])c1cccc2cccnc12
inactive: [2]
